Assay outcomes: PubChem, National Center for Advancing Translational Sciences (NCATS)
HT1080 IDH1KD tx = qHTS for induction of synthetic lethality in tumor cells producing 2HG: qHTS for the HT-1080-IDH1KD cell line; 360,000 tested, 2% active; Potency, µM (titrated, usually from 46.1 µM), most hits filed as cytotoxic; HT-1080 IDH1 knockdown viability, ATP luminescence, 48 h
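Using the IDH1-knockdown HT-1080 line run in the same batch and compound series as the NT line, viability after 48 h at 37 °C was determined by CellTiter-Glo luminescence and expressed as % activity.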
HT1080-NT tox = qHTS for induction of synthetic lethality in tumor cells producing 2HG: qHTS for the HT-1080-NT fibrosarcoma cell line; HT-1080-NT fibrosarcoma viability, CellTiter-Glo ATP luminescence, 48 h; Potency, µM (top dose mostly 46.1 µM), hits mostly cytotoxic; 360,000 tested, 1.6% active;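 note: NT is the 2HG producing partner of a matched IDH1 knockdown line; nearly all actives have a fitted effect of over 55% in size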
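Fibrosarcoma NT cells, 750 per well in 5% FBS RPMI, were exposed to compound for 48 hours. Viability: CellTiter-Glo luminescence.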
IL1B secr inh = qHTS for Inhibitors of Inflammasome Signaling: IL-1-beta AlphaLISA Primary Screen; THP-1 LPS/ATP IL-1B secretion, AlphaLISA, 16 h; stronger effect = lower value; activity change, % at 57.5 µM; 360,000 tested, 4.7% active; AID 743279, 2014; in the data active = activity change below about -50%; inconclusive = mostly about -30% to -49%
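Secreted IL-1B measured by AlphaLISA bead assay after 16 h compound exposure of THP-1 cells; compounds (final up to 57.5 uM) added 1 h before LPS (250 ng/mL) and ATP (1.25 mM) stimulation; lower signal means less secretion.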
TDP1 cell CPT = qHTS for Inhibitors of human tyrosyl-DNA phosphodiesterase 1 (TDP1): qHTS in cells in presence of CPT; chicken DT40 Tdp1-/-;hTDP1 cells + 20 nM CPT, ATP luminescence, 48 h; Potency, µM (top dose mostly 46.2 µM), most hits filed as inhibitors; 420,000 tested, 12% active; AID 686979, 2013; note: nearly all actives have a fitted effect of over 55% in size
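Chicken DT40 Tdp1-/- cells complemented with human TDP1, 400 cells/well, exposed to compounds plus 20 nM camptothecin for at least 48 h at 37 C; viability read as ATP content by CellTiter-Glo luminescence.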
TDP1 cell noCPT = qHTS for Inhibitors of human tyrosyl-DNA phosphodiesterase 1 (TDP1): qHTS in cells in absence of CPT; DT40 Tdp1-/- hTDP1 cells, no CPT, ATP luminescence, 48 h; Potency, µM (titrated, usually from 46.2 µM), actives largely listed as inhibitors; 420,000 tested, 15% active; AID 686978, 2013; note: nearly all actives have a fitted effect of over 55% in size
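Compound effects on proliferation are scored in DT40 Tdp1-/-;hTDP1 cells in the absence of CPT. ATP levels (CellTiter-Glo luminescence) are recorded after a ≥48 hr, 37 °C incubation.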
Large screens that a line does not name were inactive; ! = a repeat was not active. A selection: hits, their analogues and other compounds. The true share with any hit is near 19%. Unless noted, calls come from the whole dose curve; as a rule, active = well fitted curve in the direction sought with a large enough effect; inconclusive = small, poorly fitted or top-dose-only effect, or another doubt; inactive = no such curve, though single readings can be large; an effect the other way counts as inactive or inconclusive.

CCc1nnc2n1N(C(C)=O)C(c1ccc(C(C)(C)C)cc1)=C(C(C)=O)S2	TDP1 cell CPT 8.2µM, TDP1 cell noCPT 12µM (no result: HT1080 IDH1KD tx, HT1080-NT tox, IL1B secr inh)
COc1cccc(NC(=O)c2cn(C)c(=O)c3cc(OC)c(OC)cc23)c1	TDP1 cell CPT 8.2µM, TDP1 cell noCPT 15µM
COc1ccc(N2CCN(C(=O)Cc3coc4cc(C)ccc34)CC2)cc1	none
O=C(CSc1nncc(=O)[nH]1)NC1CCCCC1	none
COc1ccc(-c2c(C#N)c(N)nc(Sc3ccc(Cl)cc3)c2C#N)cc1	none (no result: IL1B secr inh)
COc1ccc(C2=NN(C(=O)COc3ncnc4ccccc34)C(c3ccco3)C2)cc1 (stereo not drawn)	HT1080 IDH1KD tx inconclusive, IL1B secr inh inconclusive, TDP1 cell noCPT 26µM
Cc1ccc2[nH]c3c(=O)n(CC(=O)Nc4ccc(Br)cc4C)ncc3c2c1	none (no result: HT1080 IDH1KD tx, HT1080-NT tox, IL1B secr inh)
CC(=O)Nc1cccc(-c2ccnc3c2CC(C(=O)NCCc2ccccc2)O3)c1 (stereo not drawn)	HT1080 IDH1KD tx inconclusive, HT1080-NT tox inconclusive, TDP1 cell CPT 4.6µM, TDP1 cell noCPT 2.9µM
CCc1cc(-c2nnn(CCC3COCCO3)c2C(C)(C)O)ccc1-c1cn(CCc2c[nH]c3ccccc23)nn1 (stereo not drawn)	HT1080 IDH1KD tx inconclusive, TDP1 cell CPT 21µM, TDP1 cell noCPT 12µM
COc1ccccc1N1CCN(c2ncnc3c2oc2ccccc23)CC1	HT1080 IDH1KD tx inconclusive, HT1080-NT tox inconclusive, TDP1 cell CPT 3.7µM, TDP1 cell noCPT 5.2µM
O=C(c1ccccc1F)N1CCN(c2ccc([N+](=O)[O-])c(N3CCOCC3)c2)CC1	none
COc1cccc(Cn2c(NCc3cccnc3)nc3c2c(=O)n(C)c(=O)n3C)c1	HT1080 IDH1KD tx 5.2µM, HT1080-NT tox 4.6µM, TDP1 cell CPT 1µM, TDP1 cell noCPT 1µM
COc1ccc2[nH]c3c(=O)n(CCCCCC(=O)NCCC(C)C)c(=S)[nH]c3c2c1	none
CCCCOCCCNC(=O)C[C@@H]1C[C@@]2(C(=O)OCC)CCC=C2N(Cc2ccc3c(c2)OCO3)C1=O	TDP1 cell CPT 20.6µM, TDP1 cell noCPT 16.4µM
CCc1ccccc1NC(=O)Cn1c(-c2nonc2N)nc2ccccc21	none (no result: HT1080 IDH1KD tx, HT1080-NT tox, IL1B secr inh)
Nc1nc(N2CCN(C/C=C/c3ccccc3)CC2)nc2ccccc12	HT1080 IDH1KD tx inconclusive, HT1080-NT tox inconclusive, TDP1 cell CPT 21µM, TDP1 cell noCPT inconclusive
Cc1cccc2c(C(=O)N3CCN(c4ccccc4)CC3)cc(-c3ccncc3)nc12	HT1080 IDH1KD tx 1.3µM, HT1080-NT tox 1.3µM, TDP1 cell CPT 2.6µM, TDP1 cell noCPT 2.9µM
CC1=C(OC(=O)C(C)(C)C)C(C)(C)C(c2ccccc2)OC1=O (stereo not drawn)	TDP1 cell CPT inconclusive, TDP1 cell noCPT inconclusive
Cc1[nH]c2ccccc2c1C(c1ccncc1)N1CCC(C)CC1 (stereo not drawn)	TDP1 cell CPT inconclusive, TDP1 cell noCPT 18.4µM
CC(C)c1ccc(NC(=S)NC2CCN(Cc3ccccc3)CC2)cc1	HT1080 IDH1KD tx inconclusive, HT1080-NT tox inconclusive, IL1B secr inh -88.6, TDP1 cell CPT inconclusive, TDP1 cell noCPT 23.1µM
NC1=NC2(CCCCC2)N(c2cccc(Cl)c2)C(N)=N1	TDP1 cell CPT 10µM, TDP1 cell noCPT 0.46µM
COC(=O)C1=C(O)C2(C(=O)O)CC(C(=O)OC)=C(O)C(C(=O)O)(C1)C2	TDP1 cell noCPT 10µM (no result: IL1B secr inh)
CCC(C(=O)N/N=C(\C)c1cccnc1)c1ccccc1 (stereo not drawn)	none
CN(Cc1ccc(Cl)c(Cl)c1)C(C(=O)NCc1ccccc1)c1ccc(C(F)(F)F)cc1 (stereo not drawn)	HT1080 IDH1KD tx inconclusive, HT1080-NT tox inconclusive, TDP1 cell CPT inconclusive, TDP1 cell noCPT inconclusive
Cc1ccccc1C1=NC(C(F)(F)F)(C(F)(F)F)c2c(n(C)c(=O)n(C)c2=O)N1	TDP1 cell CPT inconclusive, TDP1 cell noCPT 23.1µM
COc1cc(C(=O)C(=O)c2cc(OC)c(O)c(OC)c2)cc(OC)c1O	none
C#CCOc1ccc(CNC[C@H]2O[C@@H](n3ccc(=O)[nH]c3=O)[C@H](O)[C@@H]2O)cc1	none
CSCCC(NC(=O)c1ccccc1Br)C(=O)NNC(=O)c1ccncc1 (stereo not drawn)	none
Cc1cc(S(=O)(=O)C(CNC(=O)c2ccc(F)c(F)c2)c2cccs2)ccc1F (stereo not drawn)	none (no result: HT1080 IDH1KD tx, HT1080-NT tox, IL1B secr inh)
COc1cc2c(cc1OC)C(c1oc(-c3ccc(-c4cc(Cl)ccc4Cl)o3)cc1C)=NCC2	TDP1 cell CPT 1µM, TDP1 cell noCPT 0.35µM (no result: HT1080 IDH1KD tx, HT1080-NT tox, IL1B secr inh)
NC(=S)NNc1cccc(Cl)c1	TDP1 cell CPT 16.4µM, TDP1 cell noCPT 14.6µM
Cc1ccc(Cl)cc1Nc1nc(N2CCOCC2)nc(N2CCOCC2)n1	IL1B secr inh -54, TDP1 cell CPT inconclusive, TDP1 cell noCPT inconclusive
CCC1CCCCN1C(=O)c1cc(S(=O)(=O)N2CCOCC2)ccc1C (stereo not drawn)	TDP1 cell CPT inconclusive, TDP1 cell noCPT inconclusive
Cc1ccc(-n2nc3cc(C)c(NC(=O)c4ccc(-c5ccccc5)o4)cc3n2)cc1	none (no result: HT1080 IDH1KD tx, HT1080-NT tox, IL1B secr inh)
COc1cc(OC)cc(-c2c(C#Cc3ccsc3)c3cc(-c4ccc(OC)nc4)ccc3n2C)c1	TDP1 cell noCPT inconclusive
CC1(C(=O)NS(=O)(=O)c2ccc(Cl)s2)CCN1C(=O)C1(c2ccccc2)CCCC1 (stereo not drawn)	TDP1 cell CPT inconclusive, TDP1 cell noCPT inconclusive
Cc1ccc(S(=O)(=O)c2cnc(-c3ccccc3)[nH]c2=O)cc1	none (no result: IL1B secr inh)
CCc1nnc(NC(=O)c2nc(S(=O)(=O)Cc3cccc(C)c3)ncc2Cl)s1	HT1080 IDH1KD tx 10µM, HT1080-NT tox 23µM, IL1B secr inh -102, TDP1 cell CPT 5.8µM, TDP1 cell noCPT 5.2µM!
COc1ccc(CCN(C)c2ccc(S(=O)(=O)N3CCCC3)cn2)cc1OC	TDP1 cell CPT inconclusive, TDP1 cell noCPT inconclusive
CCCCCOc1ccc(CSC(=N)N)cc1[N+](=O)[O-]	HT1080 IDH1KD tx 16µM, HT1080-NT tox 21µM, IL1B secr inh -105, TDP1 cell CPT 15µM, TDP1 cell noCPT 16µM
Nc1c(Cl)cc(-c2csc(NC(CO)c3nc4ccccc4n3CCOCCO)n2)cc1Cl (stereo not drawn)	IL1B secr inh inconclusive, TDP1 cell CPT inconclusive, TDP1 cell noCPT inconclusive
Cc1nc2c(-c3ccccc3)c(C)nn2c(C)c1CCC(=O)N1CCOCC1	HT1080 IDH1KD tx inconclusive
CCCn1nnnc1NC(=O)c1ccc2ccccc2c1	TDP1 cell CPT inconclusive, TDP1 cell noCPT 18µM
COc1ccccc1NC(=O)Nc1nc(C(N)C2CCCCC2)cs1 (stereo not drawn)	HT1080 IDH1KD tx inconclusive, HT1080-NT tox 16µM, TDP1 cell CPT 23µM, TDP1 cell noCPT 15µM (no result: IL1B secr inh)
